The source of these data is PubChem BioAssay (NCATS).

Records with an inconclusive call do not appear. A number with no mark means an inactive call. Active and inactive are the calls of the source. Calls come from the whole dose curve; as a rule, active = well fitted curve in the direction sought with a large enough effect; inconclusive = small, poorly fitted or top-dose-only effect, or another doubt; inactive = no such curve, though single readings can be large; an effect the other way counts as inactive or inconclusive.
Note: nearly all actives have a fitted effect of over 70% in size.

In the first experiment the target is Luciferin 4-monooxygenase (Photinus pyralis) (UniProt P08659). In words: Biochemical firefly luciferase enzyme assay for NPC (AID 624030).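 Note: purified P. pyralis luciferase at 10 nM with luciferin and ATP substrate; 0% = DMSO and -100% = full luciferase inhibition by PTC124 control.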 Particulars: purified P. pyralis luciferase, luminescence, 5 min; series mostly up to 58.6 µM; activity change, negative = inhibition: at the top concentration. In outline: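 Direct inhibition of firefly luciferase enzyme (10 nM final, 50 mM Tris Acetate) assessed by luminescence within 5 minutes. Percent activity scaled between DMSO and PTC124 positive control, with concentration-effect curves classified by fit quality and response.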
Sequence of Luciferin 4-monooxygenase (Photinus pyralis) (P08659 whole entry, looked up): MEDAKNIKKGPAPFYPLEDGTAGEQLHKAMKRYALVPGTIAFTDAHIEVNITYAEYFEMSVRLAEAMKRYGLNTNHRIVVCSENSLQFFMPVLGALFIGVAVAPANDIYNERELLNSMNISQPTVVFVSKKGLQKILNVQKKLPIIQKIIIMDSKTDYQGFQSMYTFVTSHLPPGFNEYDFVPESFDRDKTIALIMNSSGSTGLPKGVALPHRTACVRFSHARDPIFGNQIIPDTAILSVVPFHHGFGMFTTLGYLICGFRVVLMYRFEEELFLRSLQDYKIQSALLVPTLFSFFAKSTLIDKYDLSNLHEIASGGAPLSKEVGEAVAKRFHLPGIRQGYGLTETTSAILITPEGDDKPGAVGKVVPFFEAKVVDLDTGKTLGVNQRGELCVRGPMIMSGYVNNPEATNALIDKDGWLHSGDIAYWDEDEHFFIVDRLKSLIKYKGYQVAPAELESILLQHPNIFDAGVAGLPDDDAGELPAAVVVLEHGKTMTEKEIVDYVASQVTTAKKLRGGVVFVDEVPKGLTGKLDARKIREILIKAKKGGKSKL
In the case of `CC(CC(C#N)(c1ccccc1)c1ccccc1)N(C)C` (stereo not given), the “activity change, negative = inhibition” value was 3.85% [at 123 µM].
For `COc1ccc2[nH]cc(CCN(C(C)C)C(C)C)c2c1`, the “activity change, negative = inhibition” value is 0.217% [at 123 µM].
As to `CCCN(CCC)CCc1c[nH]c2ccccc12`, the “activity change, negative = inhibition” value was -0.0504% [at 123 µM].
On the same count and under the same terms, the same measure for `CN1CCc2cc(Cl)c(O)cc2[C@H]2c3ccccc3CC[C@@H]21`: 17.7%.
As to `COc1cc(CC(C)N)c(OC)cc1Br` (stereo not given), the Potency entry was “inactive”.
On to `CCC1(c2ccccc2)CCC(=O)NC1=O` (stereo not given), for which the “activity change, negative = inhibition” value was -4.42%.
Same read-out and setting: the same measure for `OC(c1ccccc1)(c1ccccc1)C1CCNCC1`: -0.0045% [at 24.9 µM].
On the same count and under the same terms, the same measure for `CCCCC1C(=O)NC(=O)N(C2CCCCC2)C1=O` (stereo not given): -6.91%.
As to `CC(Cc1ccccc1)NCc1ccccc1Cl` (stereo not given), the “activity change, negative = inhibition” value is -5.67%.
Same read-out and setting: the same measure for `COP(=S)(OC)Oc1ccc(S(N)(=O)=O)cc1`: -1.16%; for `NC1(c2ccccc2)CCCCC1`: 0.522% [at 123 µM]; for `Clc1ccc(CO/N=C(\Cn2ccnc2)c2ccc(Cl)cc2Cl)c(Cl)c1`: 0.968%.
Same read-out and setting: the same measure for `C[C@]12CC[C@H]3[C@@H](CCC4=CC(=O)CC[C@@H]43)[C@@H]1CC[C@@H]2O`: -4.36%; for `CCOC(=O)c1ncn2c1CN(C)C(=O)c1c(I)cccc1-2`: -2.52%.
Still for that read-out and setting: the same measure for `Cc1c(Cl)c(=O)oc2cc(OP(=O)(OCCCl)OCCCl)ccc12`: 0.642%; for `CCC(=O)OC1(c2ccccc2)CCN(C)CC1`: -1.38% [at 123 µM]; for `C[C@H]1CNCCc2ccc(Cl)cc21`: 0.0467%.
Consider `O=C(O)CCCCCCNC1c2ccccc2CCc2ccccc21`, for which the “activity change, negative = inhibition” value is 1.54%.
The same measure, in the same setting: the same measure for `O=C(O)Cc1ccccc1`: -2.28%; for `CCOC(=O)NC(C)(C)Cc1ccc(Cl)cc1`: -1.29%.
Same read-out and setting: the same measure for `CC(Cc1ccc2c(c1)OCO2)NO` (stereo not given): -4.38% [at 123 µM]; for `CN(C)CCc1c[nH]c2cccc(O)c12`: -13% [at 123 µM].
On the same count and under the same terms, the same measure for `COc1ccc(OC)c(CC(C)N)c1` (stereo not given): -2.22% [at 123 µM]; for `CC(=O)OC1(c2ccccc2)CCN(CCc2ccccc2)CC1`: -0.434% [at 123 µM].
Regarding `CN1C(=O)CN=C(c2ccccc2)c2cc(Cl)ccc21`, the “activity change, negative = inhibition” value was -1.5%.
On the same count and under the same terms, the same measure for `C[C@]12Cc3nonc3C[C@@H]1CC[C@@H]1[C@@H]2CC[C@@]2(C)[C@H]1CC[C@]2(C)O`: -4.75%; for `CN1C(=O)[C@@H](NC(=O)c2cc3ccccc3[nH]2)N=C(c2ccccc2)c2ccccc21`: 0.0286%; for `c1ccc2c(c1)Sc1ccccc1N2CC1CN2CCC1CC2` (stereo not given): 9.01%.

Tested on in another experiment: not listed separately
In words: S16 Schwann cell viability assay (CellTiter-Glo assay) (AID 624031).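 For activity change, negative = cytotoxicity: native untransfected S16 rat Schwann cells; plate controls were DMSO-treated cells for no effect and cell-free wells for full effect.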 Note: potency is the fitted concentration of half-maximal effect. As to conditions: S16 rat Schwann cells viability, 24 h; series mostly up to 57.5 µM; activity change, negative = cytotoxicity: at the top concentration. In outline: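 Rat S16 Schwann cells without reporter constructs received compound or DMSO for 24 h at 37 °C under 5% CO2. Cellular ATP was then quantified by CellTiter-Glo luminescence, with vehicle wells defined as 0% activity and cell-free wells as reference.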
A general note: ATP-based viability assays read luminescence as a measure of living cells.
Take `CCC1(c2ccccc2)CCC(=O)NC1=O` (stereo not given): the “activity change, negative = cytotoxicity” value is 20.5%.
On the same count and under the same terms, the same measure for `OC(c1ccccc1)(c1ccccc1)C1CCNCC1`: -1.79% [at 25.7 µM]; for `CC(Cc1ccccc1)NCc1ccccc1Cl` (stereo not given): -0.825%.
`O=C1NCN(c2ccccc2)C12CCN(CCCC(c1ccc(F)cc1)c1ccc(F)cc1)CC2`: the Potency is 22.8 µM (active).
For the compound `Clc1ccc(CO/N=C(\Cn2ccnc2)c2ccc(Cl)cc2Cl)c(Cl)c1`, the “activity change, negative = cytotoxicity” value was -19%.
Still for that read-out and setting: the same measure for `Cc1c(Cl)c(=O)oc2cc(OP(=O)(OCCCl)OCCCl)ccc12`: -2.35%; for `CN1C(=O)[C@@H](NC(=O)c2cc3ccccc3[nH]2)N=C(c2ccccc2)c2ccccc21`: -11.4%.
